JMJD2E inh: blocks human JMJD2E demethylase activity. JMJD2E catalytic domain, FDH-coupled NADH fluorescence (FDH is formaldehyde dehydrogenase). 230,000 tested, 1.6% active. AID 2147. Potency, µM (highest dose often 57.1 µM), for the others: at the top dose activity change, negative = inhibition, most hits filed as inhibitors. B2RXH2; active means well fitted inhibition curve with a large enough effect, not every such curve was filed as active; inconclusive means small, poorly fitted or top-dose-only effect, or another doubt; inactive means no such curve, though single readings can be large or run the other way;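 further: potency means the concentration at half of the fitted maximal effect; 0% = wells with enzyme and -100% = buffer wells without enzyme; nearly all actives have a fitted effect of over 50% in size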
Target sequence (B2RXH2 1-337 limits assumed): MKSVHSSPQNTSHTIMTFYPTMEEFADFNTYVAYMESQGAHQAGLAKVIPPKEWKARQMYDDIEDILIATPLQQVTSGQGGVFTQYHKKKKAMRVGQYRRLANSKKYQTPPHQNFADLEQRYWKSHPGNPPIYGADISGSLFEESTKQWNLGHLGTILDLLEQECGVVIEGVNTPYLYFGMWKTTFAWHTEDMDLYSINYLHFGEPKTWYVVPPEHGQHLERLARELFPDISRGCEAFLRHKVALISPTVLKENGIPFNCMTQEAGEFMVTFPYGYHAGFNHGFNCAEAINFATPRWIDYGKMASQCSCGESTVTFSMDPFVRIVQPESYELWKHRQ
FBPA coupling cs: coupling enzyme interference in Giardia aldolase counter-screen | AID 2472 | 290,000 tested, 0.67% active | activity change, negative = inhibition, % at 58.2 µM, hits read low | coupling enzyme system counterscreen, AmpLite Red fluorescence; in the data active means activity change below about -30%; further: on the % scale 0 is the no-effect control and ±100 the full control effect
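Final compound at 57.5 uM, incubated 10 min at RT with coupling enzyme reagent (glyceraldehyde-3-phosphate), then 20 min with substrate and AmpLite Red detection. Fluorescence read at 525/598 nm; tests interference with the coupling assay, not aldolase inhibition.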
TRb SRC2 PPI: inhibitors of human thyroid hormone receptor beta-SRC2 interaction; P10828; TRbeta-SRC2 peptide binding, fluorescence polarization; receptor liganded with 1 µM T3; Potency, µM (titrated, usually from 106 µM), for the others: at the top dose activity change, negative = inhibition, most hits filed as inhibitors; 280,000 tested, 0.065% active;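 further: potency means the concentration at half of the fitted maximal effect; plate controls were bound peptide for no effect and peptide without receptor for full effect; nearly all actives have a fitted effect of over 50% in size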
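A fluorescence polarization screen tested compounds at multiple concentrations against complex formation between 0.6 uM TRb ligand-binding domain and 20 nM Texas Red SRC2 peptide, with 1 uM T3 present; readout after 5 hr.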
TexasRed fluor: Texas Red fluorescence interference in TRb-SRC2 counter-screen; TRb/SRC2 Texas Red total fluorescence interference; Potency, µM (highest dose often 106 µM), for the others: at the top dose fluorescence change, negative = quenching; 280,000 tested, 0.29% active; AID 1479; active means well fitted curve in either direction with a large enough effect; inconclusive means small, poorly fitted or top-dose-only effect; further: potency means the concentration at half of the fitted maximal effect; on the % scale 0 is the no-effect control and ±100 the full control effect
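Flags fluorescent or light-absorbing compounds by total fluorescence, S + 2P, at 555 nm excitation and 632 nm emission. Mixture: 20 nM Texas Red SRC2 peptide, 0.6 uM human TRb LBD, 1 uM T3, 5% DMSO; compound exposure 5 h at ambient temperature.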
HttQ103 aggreg: inhibitors of mutant huntingtin aggregate formation in PC12 cells; PC12 HttQ103-GFP aggregates, Acumen cytometry, 40 h; Potency, µM (series often up to 46.1 µM), for the others: at the top dose activity change, negative = inhibition, most hits filed as inhibitors; 220,000 tested, 1.1% active; further: potency means the concentration at half of the fitted maximal effect; on the % scale 0 is the no-effect control and ±100 the full control effect; nearly all actives have a fitted effect of over 60% in size
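Quantitative HTS on tebufenozide-induced (100 nM) PC12 cells stably expressing polyQ103 Huntingtin exon 1–GFP. Reduction of bright GFP aggregates, detected by laser scanning cytometry after lysis, identified actives across the titration.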
HTT ATP protect: protects HTT-Q103 PC12 cells, measured by ATP. PC12 HTT-Q103 induced, cytoprotection, ATP luminescence, 40 h. Potency, µM (doses to about 56.4 µM), inactives show cytoprotection (ATP increase), hits mostly activators. 230,000 tested, 0.14% active. AID 1471; further: potency means the concentration at half of the fitted maximal effect; % of control where 0% means no effect; nearly all actives have a fitted effect of over 45% in size
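ATP quantification (ATPlite) reports survival of PC12 cells in which tebufenozide, 100 nM final, switches on Htt exon 1 with 103 glutamines linked to GFP; compounds are titrated.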
An asterisk follows results filed as active; ? = inconclusive; · = no result given; ! = not confirmed by another sample; [ ] = remark or other dose. Shown are actives, neighbours in structure and some others; about 2% of the full set was active somewhere. Unless noted, the call rests on the fitted dose curve; in most records, active means well fitted curve in the direction sought with a large enough effect; inconclusive means small, poorly fitted or top-dose-only effect, or another doubt; inactive means no such curve, though single readings can be large; an effect the other way counts as inactive or inconclusive.

SMILES	JMJD2E inh	FBPA coupling cs	TRb SRC2 PPI	TexasRed fluor	HttQ103 aggreg	HTT ATP protect
O=S(=O)(NCc1ccncc1)c1ccc(Br)s1	-6%	8	-19%	0%	2.5µM*	-27%[0.074 µM]
CC1(C)c2ccccc2N2CC(=O)N(CC(N)=O)C21C (centres undefined)	-4%	4	?	50µM*[fluorescent]	-7%	-16%[0.074 µM]
COc1ccc(C(=O)C(CN2CCOCC2)c2ccccc2)cc1 (centres undefined)	-3%	3	6%	2%	·	22µM*
O=C(CCc1ccccc1)NNC(=O)c1ccccn1	?	-2	-3%	0%	13µM*	-80%
Cc1ccc(N(CC(=O)NCCSc2ccccc2)S(=O)(=O)c2ccc(F)cc2)cc1	·	·	-13%	1%	·	·
Cc1ccc(N2CSC3=C(C#N)C(c4cccs4)CC(=O)N3C2)cc1 (centres undefined)	?	-28	0%	-2%	-8%	-38%
Cn1c(NC(=O)/C=C\c2ccccc2)cc(=O)n(C)c1=O	-5%	0	-8%	0%	1%	-35%
Cc1ccc2c(c1)CCCN2C(=O)c1ccco1	4%	0	-3%	1%	2.5µM*	-17%
CC(C)CN(c1ccccc1)S(=O)(=O)c1nnc(NC(=O)C2CCCCC2)s1	·	·	-17%	4.5µM*[quencher]	·	·
N=c1ccn(Cc2c(Cl)cccc2Cl)cc1	0%	0	2%	1%	-16%[9.22 µM]	10%[10 µM]
COc1ccc2c(c1)c(C(C)=O)c(C)n2-c1ccccc1	1%	3	-2%	-3%	?	-3%[10 µM]
Cc1cc(Nc2ccc(Cl)cc2)nc(NCc2ccccc2)n1	?	-6	4%	-6%	?	·
CCN(CC)CCCNC(=O)c1cn(CC)c2ccc(S(=O)(=O)N3CCC(C)CC3)cc2c1=O	·	·	0%	0%	·	·
CCN(C(=O)c1c(C)cc(=O)oc1C)c1ccc2c(c1)OCO2	1%	-2	-13%	1%	9%	-19%
CCC(Sc1nncn1C)C(=O)Nc1ccccc1OC (centres undefined)	-27%	9	-21%	2%	6%	14µM*
C[C@@]12C=CC(=O)C=C1CC[C@@H]1C2=CC[C@]2(C)[C@@H]1CC[C@H]2C(=O)CN1CCN(c2cc(N3CCCC3)nc(N3CCCC3)n2)CC1	·	·	·	·	·	-7%[1.9 µM]
CC(C)CCOc1ccc(N)cc1	·	-6	-2%	-1%	·	·
CCCCC1=CC2=CC(=O)C(C)(OC(=O)CC)C(=O)C2=CN1CCCCO (centres undefined)	13µM*!	-35*!	9%[11.2 µM]	1%[11.2 µM]	17%[9.22 µM]	7%[10 µM]
C[C@@H]1[C@H](C)CC[C@@]2(C(=O)O[C@H]3O[C@@H](CO[C@H]4O[C@@H](CO)[C@@H](O[C@H]5O[C@@H](C)[C@@H](O)[C@@H](O)[C@@H]5O)[C@@H](O)[C@@H]4O)[C@@H](O)[C@@H](O)[C@@H]3O)CC[C@]3(C)C(=CC[C@H]4[C@@]5(C)C[C@@H](O)[C@@H](O)[C@](C)(CO)[C@@H]5CC[C@@]43C)[C@@H]12	1%[25.5 µM]	1	-5%[53 µM]	-7%[53 µM]	·	-8%[40.3 µM]
Cc1nc(NC(C)c2ccccc2)c2oc3ccccc3c2n1 (centres undefined)	?	-1	-20%	2%	13µM*	-29%
Cc1ccc2cc(C#N)c(NCCCNC(=O)C3CCCO3)nc2c1 (centres undefined)	?	-35*	9%	-1%	-8%	-5%
Cc1ccc(C(=O)N/N=C/c2ccc(-c3ccccc3[N+](=O)[O-])o2)cn1	-4%	-61*	?	32µM*[quencher]	16%	13%[1.9 µM]
O=C(NCc1ccco1)c1sc(=S)n2c1[nH]c(=O)c1ccccc12	2%	1	-2%	-1%	-11%	-5%[0.074 µM]
CCOc1ccc(NC(=O)c2ccccc2NS(=O)(=O)c2ccc(F)cc2)c([N+](=O)[O-])c1	-5%	6	3%	-2%	11µM*	6%[10 µM]
Cc1ccc(N2C(=O)c3ccccc3C2C(=O)c2ccc(O)cc2O)cc1 (centres undefined)	20µM*	3	-9%	-25%	10%	31%[10 µM]
SMILES	JMJD2E inh	FBPA coupling cs	TRb SRC2 PPI	TexasRed fluor	HttQ103 aggreg	HTT ATP protect
CCc1nc(NCc2ccccn2)c2oc3ccccc3c2n1	?	-3	5%	2%	13µM*	-40%[0.074 µM]
Cc1cc(C(C)(C)C)cc(S(=O)(=O)NCCc2ccncc2)c1C	·	4	·	·	·	·
CCCn1c(CN(C)Cc2ccccc2)nc2c1c(=O)n(C)c(=O)n2C	8%	0	4%	-2%	22µM*	10%[10 µM]
CCCCC1=CC2=CC(=O)C(C)(OC(=O)CC)C(=O)C2=CN1c1ccc(OC)cc1 (centres undefined)	?	-6	6%[11.2 µM]	-1%[11.2 µM]	-17%[9.22 µM]	0%[10 µM]
CC(=O)O[C@@H]1[C@H]([N+]2(C)CCCCC2)C[C@@H]2[C@@H]3CC[C@@H]4C[C@@H](OC(C)=O)[C@H]([N+]5(C)CCCCC5)C[C@@]4(C)[C@H]3CC[C@]21C	·	·	·	·	·	0%[1.9 µM]
Cc1nnc(SCC(=O)Nc2ccc(Br)cc2)[nH]c1=O	·	·	-17%[53 µM]	45µM*[quencher]	·	·
Cc1csc(NC(=O)C2CC(=O)N(Cc3ccco3)C2)n1 (centres undefined)	1%	-6	5%	-5%	0.63µM*	1.1µM*
Nc1c(C(=O)N/N=C/c2ccc(Cl)cc2)cnn1-c1ccccc1	-10%	-1	0%	-2%	26%[9.22 µM]	-2%[10 µM]
Cc1cccc(Cc2cnc(N3C(=N)SC(C)C3=O)s2)c1 (centres undefined)	10%	0	4%	-4%	22µM*	-84%
N[C@@H](CSS(=O)(=O)O)C(=O)O	?	-77*	-14%	-1%	·	1%
Cc1cccc(C)c1Nc1ncnc(N)c1[N+](=O)[O-]	1%	4	-4%	1%	-13%	3%[10 µM]
O=C1c2ccccc2C(=O)c2c1oc(C(F)(F)F)c2C(=O)c1ccccc1	10%	-3	-4%	-4%	5µM*	-98%[10 µM]
O=c1c2ccccc2nc2n1CCCCC2	-3%	0	4%	1%	6%	-29%
CN1CCN(CC(=O)n2c3c(c4ccccc42)CCCC3)CC1	-3%	-47*	2%	-1%	10%	-4%
Cl[Si](Cl)(c1ccccc1)c1ccccc1	·	·	0%[201 µM]	-1%[201 µM]	·	·
O=C(Nc1nccs1)C(c1ccccc1)N1CCCC1 (centres undefined)	1%	1	-1%	-1%	-5%	1.4µM*
Cc1[nH][nH]c(=O)c1C(c1c(C)[nH][nH]c1=O)c1cn(Cc2cccc3ccccc23)c2ccccc12	28%	-51*	?	-2%	-11%	-53%
CC(=O)N(C)c1ccc(N=Cc2c(O)ccc3ccccc23)cc1	·	-21	·	·	·	·
Cc1ccc2c(c1)nnn2C1CCN(S(=O)(=O)c2ccc(C(=O)N3C(C)CCCC3C)cc2)CC1 (centres undefined)	-1%	·	6%	2%	13µM*	-65%
